Source: PubChem BioAssay
Compounds with a hit are over-represented: about 21% of the library has one in this group of screens.
NS1 inh: inhibitors of influenza NS1 protein function; Potency, µM (highest dose often 46.1 µM); 270,000 tested, 0.4% active; AID 2326; calls by dose curve; note: actives are rising curves; nearly all actives have a fitted effect of over 50% in size
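OD600 was taken as the measure of yeast growth restored by compound in an NS1-expressing S. cerevisiae strain. Cells had been washed out of glucose medium and diluted 1:100 into galactose -URA medium, pH 6.0.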
Cycloheximide cs: affects cycloheximide protein synthesis inhibition readout, counter-screen | max response, % | 300,000 tested, 12% active | cell reporter, cycloheximide protein synthesis inhibition counterscreen; in the data active = max response mostly above about 13%, no sharp cut-off; inactive = mostly below about 14%; note: read at 38.3 µM for the half of the compounds with a filed dose
Pf growth 96h: P. falciparum growth inhibition at 96 hours | P. falciparum luciferase reporter growth, 96 h | Potency, µM (top dose mostly 28.7 µM), usual class: inhibitors | 320,000 tested, 6.9% active
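Plates of compound plus infected erythrocytes (2% hematocrit, 0.05% parasitemia final) incubate 96 hours, 37 C, 5% CO2. Detection reagent added; reduced luminescence from the parasites' luciferase reporter flags inhibition.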
Pf growth 48h: inhibits P. falciparum growth in the first generation, 48 h. P. falciparum luciferase growth in erythrocytes, 48 h. Potency, µM (doses to about 28.7 µM), usual class: inhibitors. 310,000 tested, 5.9% active
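A one-generation exposure of luciferase-tagged malaria parasites in RPMI 1640/Albumax erythrocyte culture, 37 C and 5% CO2. Inhibition is inferred from decreased luminescence after adding detection reagent.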
Shiga toxin inh: blocks Shiga toxin action in Vero cells; inhibition, % at 38.7 µM; 290,000 tested, 9.2% active; AID 2315; Vero cells, Shiga toxin protein synthesis inhibition reporter; in the data active = inhibition mostly above about 28%, no sharp cut-off; inactive = mostly below about 43%
Numbers stand for hits; . = inactive; ? = inconclusive; / = no result shown; + = active, no number; [ ] = remark or other dose. Unless noted, calls come from the whole dose curve; as a rule, active = well fitted inhibition curve with a large enough effect; inconclusive = small, poorly fitted or top-dose-only effect, or another doubt; inactive = no such curve, though single readings can be large or run the other way.

SMILES	NS1 inh	Cycloheximide cs	Pf growth 96h	Pf growth 48h	Shiga toxin inh
Cc1cccc(Oc2nc(-c3ccccn3)nc3ccccc23)c1	.	34	2.6µM	1.9µM	63
C/C(=N\NS(=O)(=O)c1ccc(C)c([N+](=O)[O-])c1)c1ccc2c(c1)OCO2	/	26.9	.	.	.
COc1ccccc1/C=C/C(=O)NCC(=O)N1CCC(N(C)C2CCCC2)CC1	/	.	.	.	.
CCOc1cc(CN2CCCC(C(=O)c3cccc(C(F)(F)F)c3)C2)ccc1O (centres undefined)	.	.	.	5.22µM	.
CCOc1ccc2[nH]c(=O)c(C(c3nnnn3Cc3ccco3)N3CCCC(C)C3)cc2c1 (centres undefined)	.	.	.	?	.
CC(C)c1nn2c(=O)cc(CSc3ccccc3NC(=O)c3ccccc3F)nc2s1	.	.	8.3µM	?	.
O=C(CCc1ccncc1)NC1CCCc2c1cnn2-c1cc(F)cc(F)c1 (centres undefined)	.	.	?	.	.
CCN1CCN(C(CNS(=O)(=O)c2ccc(F)cc2)c2cccnc2)CC1 (centres undefined)	.	.	.	.	.
CC(C)NC(=O)c1onc(CSc2nc3ccccc3[nH]2)c1C(=O)NC(C)C	.	.	.	.	.
CCCS(=O)(=O)N1CCC(C(=O)NCc2ccccc2Cl)CC1	.	16.7	10.4µM	.	.
CC(C)c1ccc(OCC(=O)N(c2ccccn2)C2CCCCC2)cc1	.	17	.	?	.
CCN(CC)S(=O)(=O)c1cccc(NC(=O)COC(=O)c2cccs2)c1	/	.	.	.	.
Cc1cc(C)cc(NC(=O)CCn2c(=O)c3cccn3c3ccccc32)c1	.	.	.	.	.
COC(=O)C1=C(c2ccc(OC(F)(F)F)cc2)C[C@@H]2CC[C@H]1N2C(=O)NCc1cc(C)oc1C(F)(F)F	/	/	8.28µM	11.7µM	/
C#CCSc1nnc(-c2ccc(O)cc2)o1	/	52.9	.	.	62.1
CN1CC2=Cc3ccccc3OC23Oc2ccccc2C=C3C1	.	.	11.7µM	9.28µM	.
O=C(/C=C/c1ccc(Cl)c(Cl)c1)N1CCc2ccccc21	.	24.1	.	.	+
CC(OC(=O)c1cc(=O)[nH]c2ccccc12)C(=O)NC1CCCCC1C (centres undefined)	/	/	.	.	/
Cc1cc(NC(=O)C2COc3ccccc3O2)no1 (centres undefined)	.	37.5	.	.	60.9
COc1cccc(C2NC(=O)CCC2[N+](=O)[O-])c1OC (centres undefined)	.	.	.	.	.
CN(C)N1C(N)=C(C#N)C(c2cccs2)C2=C1CC(C)(C)CC2=O (centres undefined)	/	.	.	?	.
O=C(c1cccc(N2CCCC2=O)c1)N1CCN(c2cccc(Cl)c2)CC1	.	.	.	.	.
Cc1c(NC(=O)c2ccccc2N(C)S(=O)(=O)c2ccccc2)c(=O)n(-c2ccccc2)n1C	.	.	/	.	.
O=C(NC1CCCCC1)C(c1cccnc1)N(C(=O)c1csnn1)c1ccccc1F (centres undefined)	.	.	.	.	.
O=C(Nc1ccc2c(c1)OCCO2)c1cccnc1	.	24.7	?	.	58.7
SMILES	NS1 inh	Cycloheximide cs	Pf growth 96h	Pf growth 48h	Shiga toxin inh
CCOc1ccc(C2CC(c3cccc(OC)c3)Nc3ncnn32)cc1 (centres undefined)	.	.	.	/	.
C/C(=N/NC(=O)CNC(=O)CCc1ccccc1)c1ccc(Cl)c(Cl)c1	.	.	.	.	.
CC(NC(=O)CCl)c1ccc(Cl)c(Cl)c1 (centres undefined)	.	.	3.7µM	/	.
O=[N+]([O-])c1ccccc1NCCNc1ncc(C(F)(F)F)cc1Cl	.	28.6	.	.	120.6
COc1ccccc1/C=C/C(=O)NC(=S)NC(C)C	.	17	?	.	57
Nc1ncc(N=Nc2cc(C(=O)O)ccc2Cl)s1	.	.	?	.	.
COc1ccc(NC(=O)NC2(C(=O)N3CCCCC3)CCCCC2)cc1	.	.	.	.	.
Cn1c(=O)c(-c2cc(=O)[nH][nH]2)c(O)c2ccccc21	.	.	.[1.15 µM]	.	.
COc1ccc(CN2CCN(c3ccccn3)CC2)cc1OCc1ccccc1	.	.	.	.	.
COc1ccccc1CN1CC(C(=O)NCc2cc(C(C)C)no2)CCC1=O (centres undefined)	.	.	.	.	.
O=C(CN1C(=O)/C(=C/c2ccco2)SC1=S)Nc1ccc(C(=O)O)c(O)c1	?	.	?	.	.
COc1ccc(CCn2c(SCCN3CCCCC3)nc3ccccc3c2=O)cc1OC	.	.	.	?	.
C=C(C)[C@@H]1CC=C(CN2CCC(N3CCC(C(=O)N4CCCC4)CC3)CC2)CC1	.	.	.	7.4µM	.
Oc1c(Br)cc(Br)cc1Oc1ccc(Br)cc1Br	.	.	15µM	?	.
CCOC(=O)c1ccc(N2C(=O)CC(SCC(=O)Nc3ccc(S(N)(=O)=O)cc3)C2=O)cc1 (centres undefined)	.	.	.	.	.
COc1ccc(C(=O)NC2CC(C)(C)Cc3c2cnn3-c2ccccc2)cc1OC (centres undefined)	.	.	?	.	.
C=CCN1CC[C@]23CCCCC2[C@H]1Cc1ccc(O)cc13 (some centres undefined)	.	/	15.1µM	?	/
CCN(c1ccccc1)S(=O)(=O)c1ccc(OC)c(NC(=O)C2CC(=O)N(Cc3ccccc3)C2)c1 (centres undefined)	.	.	13.1µM	6.57µM	.
COc1ccccc1/C=C/C(=C1/C(=O)N(c2ccccc2)N=C1C)c1ccc(C)cc1	.	.	12µM	.	.
Fc1ccc(COc2ccc(Br)cc2CNCc2ccncc2)cc1	.	.	?	8.28µM	.
COc1ccc(/C=N/NC(=O)c2cccnc2)cc1O	.	19	.	.	/
Fc1ccc(Nc2ccnc(Nc3ccc(F)cc3)n2)cc1	.	72	?	2.3µM	+
N#Cc1cn(CCCOc2ccccc2)c2ccccc12	.	17	.	.	.
CCN1C(=O)N[C@@H](c2ccccc2)C1=O	/	/	.	.	/
Cc1ccc2c3c([nH]c2c1C)-c1nonc1CC3	.	20.1	.	.	43.9
SMILES	NS1 inh	Cycloheximide cs	Pf growth 96h	Pf growth 48h	Shiga toxin inh
COc1ccc(C=C2c3ccccc3C(=O)c3ccccc32)cc1O	/	.	/	/	.
COC(=O)Cc1[nH]n(-c2ccccc2)c(=O)c1C=Nc1ccc(C)cc1	.	.	.	.	.
Nn1c(SCc2ccccc2F)nnc1-c1ccccn1	.	33	.	.	135
CCNc1nc(NCC)nc(N/N=C/c2ccc([N+](=O)[O-])o2)n1	.	.	4.1µM	/	.
Cc1ccc(S(=O)(=O)N2[C@@H](c3ccc(F)cc3)C(C(=O)O)=CC[C@H]2c2ccc(Cl)cc2)cc1	/	/	.	.	/
COc1cc(/C=N/NC(=O)c2csc3c2CCCC3)cc(OC)c1O	.	.	.	.	17
COc1ccc(NC(=O)c2ccc(-n3cncn3)c([N+](=O)[O-])c2)cc1	.	.	?	?	.
COc1cccc([C@@H]2CC=C(C(=O)O)[C@H](c3cccc(Cl)c3)N2S(=O)(=O)c2ccc(C)cc2)c1	/	/	12µM	?	/
CCN(C(=O)CN1C(=O)/C(=C/c2ccccc2)SC1=S)C1CCS(=O)(=O)C1 (centres undefined)	.	.	.	.	.
CNC(=S)Nc1ccc(OC(F)(F)F)cc1	/	.	.	.[5.75 µM]	.
O=C(CSc1nnc(Cc2ccccc2)n1-c1ccc(F)cc1)N1CCOCC1	.	.	/	.	.
